# Assay outcomes as filed in PubChem BioAssay.
# Rango-impB inh – prevents formation of the Rango-importin beta complex; Q14974; Rango CFP/YFP FRET sensor + importin beta, 45 min; Potency, µM (top dose mostly 92.2 µM), for inactives: top-dose inhibition of complex formation; actives 0.031% (n = 340,000);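 further: potency means the concentration at half of the fitted maximal effect; 0% = DMSO wells and 100% = buffer wells lacking importin beta; nearly all actives have a fitted effect of over 15% in size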
#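 FRET biosensor (snurportin 1 IBB flanked by EYFP and cerulean), 50 nM, with compound 5 min, then 0.125 microM importin beta in PBS, 1 mM DTT, 0.02% Tween-20, 0.1% BSA. CFP/YFP ratio read after 45 min at room temperature; pre-read flags interference.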
# hERG WT inh – blocks the wildtype human KCNH2 potassium channel | U2OS, BacMam KCNH2, thallium flux FluxOr; hits give low values | AID 720551 | actives 0.37% (n = 340,000) | Q12809 | activity change, % at 1.84 µM;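 active means maximum activity change below -70%; inconclusive means maximum activity change between -70% and -50%; inactive means maximum activity change above -50%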; further: on the % scale 0 is the no-effect control and ±100 the full control effect
#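 U2OS cells were transduced with wild-type KCNH2 virus (2.03 x 10^8 / mL) for 4 h at room temperature, then cultured overnight at 37 C. Thallium flux was read with FluxOr dye. Rate constants were normalized to DMSO controls.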
# KCNH2 3.1 block – inhibitors of human KCNH2 3.1 potassium channel isoform; U2OS KCNH2 3.1, thallium flux FluxOr; hits give low values; activity change, % (tested at about 1.8 µM); actives 0.95% (n = 340,000); AID 720553;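 active means maximum activity change below -70%; inconclusive means maximum activity change from -70% to -50%; inactive means maximum activity change above -50%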;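 further: thallium influx rate constant from kinetic fluorescence after stimulation buffer; on the % scale 0 is the no-effect control and ±100 the full control effect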
#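 FluxOr-based Tl+ influx in U2OS cells transduced with KCNH2 3.1 virus; rate constants normalized to DMSO controls.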
# Rango release inh – inhibitors of RanGTP-induced Rango-importin beta complex dissociation. O95149+P62826. Biochemical FRET Rango-importin beta, RanGTP-induced dissociation. Potency, µM (top dose mostly 46.1 µM), inactives show at the highest dose activity change, negative = inhibition. actives 0.071% (n = 340,000). AID 540253; further: potency means the concentration at half of the fitted maximal effect; % of control where 0% means no effect; nearly all actives have a fitted effect of over 45% in size
#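 Quantitative HTS using a FRET biosensor: 0.1 uM Rango, 0.25 uM importin beta, 0.6 uM Ran, 2 mM GTP, 0.2 uM RCC1 final, PBS with DTT, Tween-20 and BSA. Post-read taken 45 min after Ran addition.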
# Active calls of the source: *; ? = inconclusive; · = no result shown. The list is not random: actives were taken first. Their share in the collection is about 1.3%. Unless noted, the call rests on the fitted dose curve.
SMILES,Rango-impB inh,hERG WT inh,KCNH2 3.1 block,Rango release inh
O=C(OCC(=O)N1CCN(c2ccc(F)cc2)CC1)c1cnc2ccccc2n1,-2.5%,-5.4,14.7,-8.4%
CCOc1ccc(CN2CCCC(CNC(=O)c3ccc(F)cc3)C2)cc1CO (centres undefined),?,·,-100.8*,1.3%
CC(=O)NC12CC3CC(C1)CC(C(=O)Oc1ccc(N(C)S(=O)(=O)c4cc(C)ccc4C)cc1)(C3)C2,-0.4%,5.6,1.0,-4.7%
O=C(CN1C(=O)COc2ccc(S(=O)(=O)N3CCCC3)cc21)NC1CC1,-3.6%,-83.4*,0.3,-18.1%
CCCCN(CCCC)CCNC(=O)c1cn(CC)c2ccc(S(=O)(=O)N(C)C3CCCCC3)cc2c1=O,-0.2%,-70.2*,-82.6*,-4.8%
CCCCNc1c(-c2cccc(-c3cc(C(C)=O)cs3)c2)nc2cc(C)ccn12,0.0%,-19.3,-70.6*,5.6%
O=C(Nc1ccc(S(=O)(=O)Nc2cnc3ccccc3n2)cc1)c1ccc([N+](=O)[O-])cc1Cl,0.1%,-4.4,4.6,8.5%
Cc1ccc2nc(SCC(=O)NCCCN3CCCC3=O)[nH]c2c1,2.6%,-1.4,-3.6,26.5%
CC12CCC(=O)C=C1C(F)CC1C2C(O)CC2(C)C1CCC2(O)C(=O)CO (centres undefined),0.0%,6.4,-6.4,-7.1%
Cc1cc(N2CCN(c3nc(-c4ccc([N+](=O)[O-])cc4)cs3)CC2)c2ccccc2n1,7.5%,-121.7*,-123.9*,-9.7%
Cc1ccc(-n2nc3cc(C)c(N)cc3n2)cc1,?,-2.3,1.2,18.4µM*
CCc1ccc(-n2nc3cc(C)c(N)cc3n2)cc1,?,4.1,0.4,?
O=C(CN(c1ccccc1)S(=O)(=O)c1ccccc1)N1CCN(Cc2ccc3c(c2)OCO3)CC1,-5.8%,42.0,-3.3,0.1%
O=C(/C=C/c1cccc(Cl)c1Cl)OCC(=O)N1CCOCC1,0.5%,3.5,6.1,16.4%
COc1ccc(C2(c3ccc(OC)cc3)NC(=O)N(CC(=O)NC3(C#N)CCCCC3)C2=O)cc1,-0.2%,5.2,-1.5,-2.6%
CC(OC(=O)C1CC1)C(=O)Nc1cccc(S(=O)(=O)N2CCOCC2)c1 (centres undefined),0.9%,12.3,-133.7*,3.0%
O=C(Nc1ccccc1N1CCN(C(=O)c2ccc(Cl)cc2)CC1)c1cc2ccccc2o1,-0.9%,6.3,?,18.3%
Cc1ccc(Sc2cc(C(=O)NCCN(C)C)c3ccccc3n2)cc1,2.1%,6.3,-96.1*,7.6%
CC(C)c1c(C(=O)N/N=C/C2CC=CCC2)nnn1-c1nonc1N (centres undefined),0.2%,-10.3,2.0,14.9%
Cc1cc(-c2ccc([N+](=O)[O-])cc2)nc2ccccc12,-0.1%,-20.2,3.0,-0.8%
COc1ccc(C(=O)Nc2ccc(N3CCOCC3)cc2)cc1S(=O)(=O)N1CCOCC1,-1.7%,-1.0,2.4,-1.0%
CSCCC(NC(=O)c1ccccc1Cl)C(=O)NNC(=O)c1ccncc1 (centres undefined),-1.5%,3.6,1.6,-9.3%
NS(=O)(=O)c1ccc(NC(=O)CN2CCN(S(=O)(=O)/C=C/c3ccccc3)CC2)cc1,2.3%,17.6,-3.2,46.5%
O=C(CCc1ccccc1)NNC(=O)COc1ccccc1,2.8%,6.6,-100.5*,8.6%
O=C(Nc1ccc(N2CCN(C(=O)c3ccc(Cl)cc3)CC2)cc1)c1ccc(Br)o1,-0.4%,-6.7,-90.4*,7.0%
SMILES,Rango-impB inh,hERG WT inh,KCNH2 3.1 block,Rango release inh
CN(C)c1ccc(/C=C2/C[N+](C)(C)C/C(=C/c3ccc(N(C)C)cc3)C2=O)cc1,?,44.9,·,16.4µM*
CCOc1ccc(/C=C2/SC(=O)NC2=S)cc1,7.8%,-16.1,-93.7*,-3.6%
CCOc1ccc(N(CC(=O)N/N=C/c2ccccn2)S(=O)(=O)c2ccc(Cl)cc2)cc1,?,-4.4,-81.1*,1.2%
COc1ccc(CC(Cc2ccc(OC)c(OC)c2)NC=O)cc1OC,·,7.6,-6.0,·
CC(=O)Nc1ccc(C(=O)CN2C(=O)NC3(CCCc4ccccc43)C2=O)c(F)c1 (centres undefined),?,1.7,-10.1,19.6%
CSc1ccccc1NC(=O)COC(=O)Cc1ccsc1,4.6%,1.2,-96.8*,-1.2%
